# Test results from PubChem BioAssay (EPA / NIEHS).
# “And” between values parts separate entries of the source, which are not always exact repeats. Identical values can stand only once. Results filed as inconclusive are left out. Where a structure was tested more than once in an assay, its records may differ in their call. The source made the active and inactive calls. How the source made its calls, unless noted: active means hit-call score of the fitted dose curve at least 0.9, where 1 is the maximum; inconclusive means response in the unintended direction; inactive means score below 0.9.
# Tests used:
# [1] = target: Cytochrome P450 2C18 (Homo sapiens) (UniProt P33260); experiment: NVS_ADME_hCYP2C18: NovaScreen (NVS) CYP450-related Enzyme Activity (ADME) Assay for human CYP2C18 (AID 2283103; active means hit-call score of the fitted dose curve at least 0.9, where 1 is the maximum; inactive means score below 0.9)
# Sequence of Cytochrome P450 2C18 (Homo sapiens) (P33260 whole entry, looked up): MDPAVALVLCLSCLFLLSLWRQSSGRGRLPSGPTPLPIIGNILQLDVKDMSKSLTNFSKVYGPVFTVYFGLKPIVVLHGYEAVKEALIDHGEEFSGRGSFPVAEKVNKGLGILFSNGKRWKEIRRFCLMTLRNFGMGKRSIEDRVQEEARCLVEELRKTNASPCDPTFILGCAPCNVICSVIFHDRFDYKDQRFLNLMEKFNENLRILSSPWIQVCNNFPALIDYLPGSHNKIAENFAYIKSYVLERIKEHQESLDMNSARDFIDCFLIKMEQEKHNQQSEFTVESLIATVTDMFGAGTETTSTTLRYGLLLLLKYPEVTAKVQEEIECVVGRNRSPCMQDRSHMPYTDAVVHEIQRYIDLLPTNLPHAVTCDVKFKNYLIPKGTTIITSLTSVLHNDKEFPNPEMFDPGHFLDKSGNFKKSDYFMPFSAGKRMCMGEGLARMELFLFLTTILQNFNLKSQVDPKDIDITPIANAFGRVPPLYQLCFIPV
# Summary of the method: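 Cell-free recombinant human CYP2C18 with fluorogenic substrate; fluorescence intensity read 0.5 h after dosing. Single-point screen at 10 uM in duplicate, then concentration-response up to 20 uM; loss of signal fitted against acetonitrile baseline.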
# [2] = target: human Matrix Metalloproteinase-1 (MMP1), MMP1 (gene 4312) (UniProt P03956); experiment: NVS_ENZ_hMMP1: NovaScreen (NVS) Enzymatic Assay for human Matrix Metalloproteinase-1 (MMP1) (AID 2283181)
# Summary of the method: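 Human MMP1 enzyme activity measured by fluorescence 1 h after dosing, cell-free, with a specific substrate. Screened in duplicate at 25 uM; hits (e.g. 30% inhibition) run in concentration-response up to 50 uM; loss of signal versus DMSO.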
# [3] = CCTE_Harrill_HTTr_Apoptosis_PRF_DMEM_12hr: (Pilot) CCTE's 12-hour Apoptosis Assessment for the High-Throughput Transcriptomics (HTTr) Platform, in MCF-7 cells cultured in phenol red-free DMEM + 10% charcoal-stripped fetal bovine serum, Harrill Lab (AID 2283985; active means hit-call score of the fitted dose curve at least 0.9, where 1 is the maximum; inactive means score below 0.9)
# Summary of the method: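 MCF-7 cells in phenol red-free DMEM with 10% charcoal-stripped FBS, eight-point dilution series, 12 h exposure. Caspase-3/7 activation imaged by high content imaging with CellEvent Green reagent; bidirectional fit vs DMSO.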
# [4] = target: Androgen receptor (Homo sapiens) (UniProt P10275); experiment: ATG_AR_TRANS: Attagene TRANS-FACTORIAL HepG2 Assay for human Androgen Receptor (AR) (AID 2282973); conditions: HepG2 Attagene TRANS-FACTORIAL AR reporter transcription
# Sequence of Androgen receptor (Homo sapiens) (P10275 whole entry, looked up, the tested form may be a part): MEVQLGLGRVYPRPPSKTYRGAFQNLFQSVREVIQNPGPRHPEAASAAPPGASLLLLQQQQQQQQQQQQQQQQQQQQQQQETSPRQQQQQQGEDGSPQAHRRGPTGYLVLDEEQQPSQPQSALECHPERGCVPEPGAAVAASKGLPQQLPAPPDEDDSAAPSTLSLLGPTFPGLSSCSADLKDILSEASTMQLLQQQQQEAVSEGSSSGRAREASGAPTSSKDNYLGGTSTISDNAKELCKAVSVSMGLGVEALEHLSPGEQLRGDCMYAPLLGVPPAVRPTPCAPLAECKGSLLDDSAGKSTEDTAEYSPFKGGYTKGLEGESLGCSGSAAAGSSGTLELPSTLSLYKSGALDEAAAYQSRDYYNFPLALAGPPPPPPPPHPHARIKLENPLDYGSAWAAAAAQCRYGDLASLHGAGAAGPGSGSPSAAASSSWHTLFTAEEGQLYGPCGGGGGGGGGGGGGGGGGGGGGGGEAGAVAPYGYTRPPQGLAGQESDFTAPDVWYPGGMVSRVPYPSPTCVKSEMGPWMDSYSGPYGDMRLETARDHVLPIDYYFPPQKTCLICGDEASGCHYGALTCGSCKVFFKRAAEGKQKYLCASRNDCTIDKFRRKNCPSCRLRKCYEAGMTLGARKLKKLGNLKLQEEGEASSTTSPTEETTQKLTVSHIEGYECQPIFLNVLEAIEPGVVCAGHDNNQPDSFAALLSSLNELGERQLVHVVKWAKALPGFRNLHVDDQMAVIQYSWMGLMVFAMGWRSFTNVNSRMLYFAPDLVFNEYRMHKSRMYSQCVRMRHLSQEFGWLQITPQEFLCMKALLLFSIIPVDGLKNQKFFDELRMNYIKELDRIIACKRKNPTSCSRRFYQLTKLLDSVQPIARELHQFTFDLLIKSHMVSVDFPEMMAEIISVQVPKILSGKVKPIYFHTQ
# Summary of the method: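 Transfected HepG2, 24 h treatment, chimeric NR-Gal4 driving GAL4-UAS reporters. mRNA induction by RT-PCR/capillary electrophoresis fluorescence; DMSO as negative control and baseline.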
# [5] = Tanguay_ZF_120hpf_MUSC: Oregon State University Tanguay Lab 120 Hour Post-fertilization zebrafish Assay for Muscle Malformation (AID 2284401; active means hit-call score of the fitted dose curve at least 0.9, where 1 is the maximum; inactive means score below 0.9)
# Summary of the method: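 Dechorionated Tropical 5D wild-type zebrafish embryos exposed statically from 6 to 120 hpf at 28C, one per well, in 0.64% DMSO. Muscle malformation scored present/absent by brightfield microscopy at 120 hpf, fitted against DMSO.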
# [6] = target: human CYP4F12, CYP4F12 (gene 66002) (UniProt Q9HCS2); experiment: NVS_ADME_hCYP4F12: NovaScreen (NVS) CYP450-related Enzyme Activity (ADME) Assay for human CYP4F12 (AID 2283111)
# Sequence of human CYP4F12, CYP4F12 (gene 66002) (Q9HCS2 whole entry, looked up): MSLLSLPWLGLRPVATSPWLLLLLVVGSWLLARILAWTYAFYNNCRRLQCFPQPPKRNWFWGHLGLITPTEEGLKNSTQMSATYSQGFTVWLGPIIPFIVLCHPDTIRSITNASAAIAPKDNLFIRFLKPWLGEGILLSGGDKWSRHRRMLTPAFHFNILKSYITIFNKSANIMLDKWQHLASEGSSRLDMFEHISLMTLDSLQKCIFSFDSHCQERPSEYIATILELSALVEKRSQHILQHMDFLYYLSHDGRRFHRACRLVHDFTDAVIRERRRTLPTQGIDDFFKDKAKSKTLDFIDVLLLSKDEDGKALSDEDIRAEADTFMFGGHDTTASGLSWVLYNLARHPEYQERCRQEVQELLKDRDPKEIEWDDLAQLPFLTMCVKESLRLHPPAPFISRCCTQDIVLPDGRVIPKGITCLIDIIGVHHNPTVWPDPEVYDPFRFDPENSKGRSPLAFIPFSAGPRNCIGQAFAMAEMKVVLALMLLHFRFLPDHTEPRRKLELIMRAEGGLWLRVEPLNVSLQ
# Summary of the method: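 Cell-free fluorescence assay of recombinant human CYP4F12 activity on a specific substrate, read 0.5 h after dosing. Primary screen in duplicate at 10 uM, then concentration series for actives; loss of signal fitted against acetonitrile negative control.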
# [7] = target: human Acetylcholinesterase (AChE), ACHE (gene 43) (UniProt P22303); experiment: NVS_ENZ_hAChE: NovaScreen (NVS) Enzymatic Assay for human Acetylcholinesterase (AChE) (AID 2283129)
# Summary of the method: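 Cell-free colorimetric enzyme-activity assay; compounds read 0.33 hour after dosing, loss of signal vs DMSO baseline. Primary screen in duplicate at 25 uM single concentration, with active compounds retested in concentration series.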
# [8] = system: rat Monoamine Oxidase, MAO-A, Central (MAOAC), gene 29253; experiment: NVS_ENZ_rMAOAC: NovaScreen (NVS) Enzymatic Assay for rat Monoamine Oxidase, MAO-A, Central (MAOAC) (AID 2283243);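 further: potency refers to inhibition seen as signal drop below DMSO baseline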
# Summary of the method: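 Rat brain tissue extract used as enzyme source in a cell-free radiometric assay, read by scintillation counting 1.5 hours after dosing. Loss of signal relative to DMSO baseline scored; primary screen at 25 uM in duplicate, actives followed up in concentration series.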
# [9] = target: human CYP2J2, CYP2J2 (gene 1573) (UniProt P51589); experiment: NVS_ADME_hCYP2J2: NovaScreen (NVS) CYP450-related Enzyme Activity (ADME) Assay for human CYP2J2 (AID 2283106)
# Sequence of human CYP2J2, CYP2J2 (gene 1573) (P51589 whole entry, looked up): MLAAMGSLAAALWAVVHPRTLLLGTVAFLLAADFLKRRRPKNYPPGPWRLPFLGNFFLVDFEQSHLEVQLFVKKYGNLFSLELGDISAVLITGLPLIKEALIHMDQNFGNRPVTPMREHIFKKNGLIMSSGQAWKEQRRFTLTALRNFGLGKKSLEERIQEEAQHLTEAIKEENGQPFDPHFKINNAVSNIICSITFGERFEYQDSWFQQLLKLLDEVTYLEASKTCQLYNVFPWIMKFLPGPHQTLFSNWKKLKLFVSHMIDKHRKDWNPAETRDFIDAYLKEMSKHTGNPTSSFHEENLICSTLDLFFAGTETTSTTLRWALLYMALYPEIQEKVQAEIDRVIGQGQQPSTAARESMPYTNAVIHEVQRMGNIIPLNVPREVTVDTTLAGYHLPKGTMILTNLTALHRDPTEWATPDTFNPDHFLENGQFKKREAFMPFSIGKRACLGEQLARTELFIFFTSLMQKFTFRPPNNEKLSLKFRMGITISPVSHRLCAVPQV
# Summary of the method: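 Cell-free assay of recombinant CYP2J2 with a fluorogenic substrate, read 1 h after dosing; loss of signal versus acetonitrile. Primary screen at 10 uM in duplicate, then concentration-response up to 20 uM for chemicals passing threshold (e.g., 30% inhibition).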
# [10] = target: rat CYP2C12, Cyp2c12 (gene 25011) (UniProt P11510); experiment: NVS_ADME_rCYP2C12: NovaScreen (NVS) CYP450-related Enzyme Activity (ADME) Assay for rat CYP2C12 (AID 2283119)
# Sequence of rat CYP2C12, Cyp2c12 (gene 25011) (P11510 whole entry, looked up): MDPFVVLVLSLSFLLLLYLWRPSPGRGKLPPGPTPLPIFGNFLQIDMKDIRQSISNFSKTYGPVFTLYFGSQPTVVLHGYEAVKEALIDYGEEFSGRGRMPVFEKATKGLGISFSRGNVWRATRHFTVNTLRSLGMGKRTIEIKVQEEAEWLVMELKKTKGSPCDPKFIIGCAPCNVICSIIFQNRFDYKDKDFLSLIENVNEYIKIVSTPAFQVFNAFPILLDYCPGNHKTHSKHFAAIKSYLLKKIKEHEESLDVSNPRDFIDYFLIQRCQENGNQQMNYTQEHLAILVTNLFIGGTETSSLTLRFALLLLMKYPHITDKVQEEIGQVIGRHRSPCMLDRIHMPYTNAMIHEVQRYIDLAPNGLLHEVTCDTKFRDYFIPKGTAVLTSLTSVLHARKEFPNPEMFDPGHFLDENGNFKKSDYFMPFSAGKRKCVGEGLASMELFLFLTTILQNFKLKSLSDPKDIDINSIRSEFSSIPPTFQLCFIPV
# Summary of the method: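 Cell-free recombinant rat CYP2C12 activity read by fluorescence 0.5 h after dosing; loss of signal versus acetonitrile control. Primary screen in duplicate at 10 uM; actives then run in concentration-response format.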
# [11] = target: human Peroxisome Proliferator-activated Receptor delta (PPARd), PPARD (gene 5467) (UniProt Q03181); experiment: ATG_PPARd_TRANS: Attagene TRANS-FACTORIAL HepG2 Assay for human Peroxisome Proliferator-activated Receptor delta (PPARd) (AID 2283002)
# Sequence of human Peroxisome Proliferator-activated Receptor delta (PPARd), PPARD (gene 5467) (Q03181 whole entry, looked up, the tested form may be a part): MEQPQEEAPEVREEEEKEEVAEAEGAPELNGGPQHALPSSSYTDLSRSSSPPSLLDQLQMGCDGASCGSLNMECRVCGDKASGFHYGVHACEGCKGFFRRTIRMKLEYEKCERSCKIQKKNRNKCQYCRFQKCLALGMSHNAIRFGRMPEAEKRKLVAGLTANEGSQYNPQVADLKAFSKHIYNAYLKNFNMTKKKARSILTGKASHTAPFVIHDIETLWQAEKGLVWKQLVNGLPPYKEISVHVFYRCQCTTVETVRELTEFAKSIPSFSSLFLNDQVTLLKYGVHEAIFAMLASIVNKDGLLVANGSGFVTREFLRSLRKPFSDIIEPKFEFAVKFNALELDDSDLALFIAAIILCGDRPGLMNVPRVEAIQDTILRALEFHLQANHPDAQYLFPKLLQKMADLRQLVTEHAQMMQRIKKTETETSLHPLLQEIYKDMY
# Summary of the method: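 Read-out is induced reporter mRNA, quantified by RT-PCR with fluorescent labelling and capillary electrophoresis after 24 h dosing. Cells are HepG2 transiently carrying multiple GAL4-UAS reporter units driven by exogenous NR-GAL4 chimeras; DMSO serves as baseline.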
# [12] = target: Peroxisome proliferator-activated receptor gamma (Homo sapiens) (UniProt P37231); experiment: ATG_PPARg_TRANS: Attagene TRANS-FACTORIAL HepG2 Assay for human Peroxisome Proliferator-activated Receptor-gamma (PPARg) (AID 2283007)
# Sequence of Peroxisome proliferator-activated receptor gamma (Homo sapiens) (P37231 whole entry, looked up, the tested form may be a part): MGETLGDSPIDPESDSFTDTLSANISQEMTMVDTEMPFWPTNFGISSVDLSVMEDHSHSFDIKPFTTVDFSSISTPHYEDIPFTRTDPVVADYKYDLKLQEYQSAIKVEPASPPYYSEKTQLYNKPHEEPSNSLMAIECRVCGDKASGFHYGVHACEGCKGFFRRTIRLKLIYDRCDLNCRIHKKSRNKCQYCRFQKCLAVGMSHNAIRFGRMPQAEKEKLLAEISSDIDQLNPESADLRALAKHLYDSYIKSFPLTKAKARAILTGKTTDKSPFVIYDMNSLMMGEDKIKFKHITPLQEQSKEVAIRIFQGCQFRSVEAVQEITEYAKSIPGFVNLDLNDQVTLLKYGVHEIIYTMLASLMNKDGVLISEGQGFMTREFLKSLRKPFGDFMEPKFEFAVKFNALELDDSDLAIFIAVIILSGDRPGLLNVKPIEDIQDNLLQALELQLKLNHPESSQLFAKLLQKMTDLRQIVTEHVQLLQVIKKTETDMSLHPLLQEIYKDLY
# Summary of the method: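 Liver-derived HepG2 cells expressing an exogenous NR-Gal4 chimera alongside GAL4-UAS reporter genes; 24 h exposure. Fluorescence of reporter RT-PCR products, separated by capillary electrophoresis, gives mRNA induction relative to DMSO.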
# [13] = target: Nuclear receptor subfamily 1 group I member 2 (Homo sapiens) (UniProt O75469); experiment: ATG_PXR_TRANS: Attagene TRANS-FACTORIAL HepG2 Assay for human Pregnane X Receptor (PXR) (AID 2283008)
# Sequence of Nuclear receptor subfamily 1 group I member 2 (Homo sapiens) (O75469 whole entry, looked up, the tested form may be a part): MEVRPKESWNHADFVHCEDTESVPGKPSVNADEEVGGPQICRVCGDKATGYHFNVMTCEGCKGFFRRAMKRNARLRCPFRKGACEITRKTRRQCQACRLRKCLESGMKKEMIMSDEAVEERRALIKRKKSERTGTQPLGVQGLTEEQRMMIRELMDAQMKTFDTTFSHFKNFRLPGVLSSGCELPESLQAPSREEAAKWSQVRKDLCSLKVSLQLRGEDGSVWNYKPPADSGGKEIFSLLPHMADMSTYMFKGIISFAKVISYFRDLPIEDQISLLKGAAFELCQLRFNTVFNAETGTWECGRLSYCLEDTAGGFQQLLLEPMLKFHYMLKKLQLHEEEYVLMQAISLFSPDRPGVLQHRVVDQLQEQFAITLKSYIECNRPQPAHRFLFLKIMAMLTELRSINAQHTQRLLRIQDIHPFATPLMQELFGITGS
# Summary of the method: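 Fluorescence intensity of FAM-labelled, HpaI-digested reporter amplicons, separated by capillary electrophoresis, quantifies induction. HepG2 cells with PXR-Gal4 trans-reporter system were exposed 24 h; DMSO defines baseline.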
# [14] = target: sheep Cyclooxygenase-1 (Cox1), PTGS1 (gene 443551) (UniProt P05979); experiment: NVS_ENZ_oCOX1: NovaScreen (NVS) Enzymatic Assay for sheep Cyclooxygenase-1 (Cox1) (AID 2283239);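 further: actives reduce cyclooxygenase activity so potencies are for inhibitors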
# Summary of the method: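 Native ovine seminal vesicle protein serves as enzyme source in this biochemical assay. Colorimetric signal is recorded 0.66 h after chemical addition, and decreases versus the DMSO control define activity.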
# [15] = target: Norway rat Vesicular Monoamine Transporter (VMAT2), neurotransmitter transporter, Slc18a2 (gene 25549) (UniProt Q01827); experiment: NVS_TR_rVMAT2: NovaScreen (NVS) Transporter Assay for Norway rat Vesicular Monoamine Transporter (VMAT2), neurotransmitter transporter (AID 2283376);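 further: actives lower the bound radioligand signal below the DMSO level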
# Sequence of Norway rat Vesicular Monoamine Transporter (VMAT2), neurotransmitter transporter, Slc18a2 (gene 25549) (Q01827 whole entry, looked up): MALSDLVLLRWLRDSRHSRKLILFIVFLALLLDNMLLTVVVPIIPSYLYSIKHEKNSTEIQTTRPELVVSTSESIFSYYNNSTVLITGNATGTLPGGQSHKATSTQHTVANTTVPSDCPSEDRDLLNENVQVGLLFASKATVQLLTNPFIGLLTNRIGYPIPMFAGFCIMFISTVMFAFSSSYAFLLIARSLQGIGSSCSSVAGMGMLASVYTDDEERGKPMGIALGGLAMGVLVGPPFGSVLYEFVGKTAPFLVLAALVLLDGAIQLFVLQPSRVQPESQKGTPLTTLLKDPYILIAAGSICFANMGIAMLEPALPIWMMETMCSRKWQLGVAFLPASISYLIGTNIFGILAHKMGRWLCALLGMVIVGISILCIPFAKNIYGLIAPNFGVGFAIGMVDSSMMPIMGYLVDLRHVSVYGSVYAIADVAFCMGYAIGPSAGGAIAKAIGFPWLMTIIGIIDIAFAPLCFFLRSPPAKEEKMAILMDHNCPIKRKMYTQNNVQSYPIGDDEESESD
# Summary of the method: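 Tissue: rat forebrain extract. Format: competitive radioligand binding, cell-free. Timepoint: 1 h. Readout: filter radiodetection/scintillation. Screen: 25 uM in duplicate, then concentration series for actives. Baseline: DMSO.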
# [16] = CCTE_Harrill_HTTr_Viability_MCF7: CCTE's 6-hour Cell Viability Assessment for the High-Throughput Transcriptomics (HTTr) Platform, in MCF-7 cells cultured in DMEM + 10% fetal bovine serum, Harrill Lab (AID 2284010; active means hit-call score of the fitted dose curve at least 0.9, where 1 is the maximum; inactive means score below 0.9)
# Summary of the method: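 MCF-7 cells in DMEM + 10% FBS, 384-well, exposed 6 h to an eight-point dilution series. Membrane integrity scored by high-content imaging of propidium iodide exclusion; bidirectional fit versus DMSO.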
# [17] = target: rat CYP2D1, Cyp2d1 (gene 266684) (UniProt P10633); experiment: NVS_ADME_rCYP2D1: NovaScreen (NVS) CYP450-related Enzyme Activity (ADME) Assay for rat CYP2D1 (AID 2283122)
# Summary of the method: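 Cell-free fluorescence enzyme-activity assay on extracted rat CYP2D1 protein, read 0.75 h after dosing. Primary screen in duplicate at 10 uM; qualifying chemicals then run in concentration-response to 20 uM max, loss-of-signal versus acetonitrile baseline.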
structure (smiles),measurement,setting,value
CC(=O)O[C@]1(C(C)=O)CC[C@H]2[C@@H]3C=C(Cl)C4=CC(=O)[C@@H]5C[C@@H]5[C@]4(C)[C@H]3CC[C@@]21C,AC50,[1],6.86 µM (active)
same,outcome,[1],inactive
same,outcome,[2],inactive
same,outcome,[3],inactive
OCC(O)CC(F)(F)C(F)(F)C(F)(F)C(F)(F)C(F)(F)C(F)(F)C(F)(F)C(F)(F)F (centres undefined),outcome,[4],inactive
same,outcome,[5],inactive
CC(=O)[C@H]1CC[C@H]2[C@@H]3CCC4=CC(=O)CC[C@]4(C)[C@H]3CC[C@]12C,AC50,[1],7.03 µM (active) and 2.27 µM (active)
same,outcome,[1],inactive
same,outcome,[6],inactive
same,AC50,[7],4.82 µM (active)
same,outcome,[8],inactive
C[C@]12CC[C@@H]3c4ccc(O)cc4CC[C@H]3[C@@H]1CC[C@@H]2O,AC50,[1],9.57 µM (active)
same,outcome,[9],inactive
same,outcome,[6],inactive
same,outcome,[10],inactive
O=[N+]([O-])c1ccccc1Cl,outcome,[11],inactive
same,outcome,[12],inactive
same,outcome,[13],inactive
same,outcome,[14],inactive
same,outcome,[15],inactive
same,outcome,[16],inactive
O=C(O)C(F)(F)C(F)(F)C(F)(F)C(F)(F)C(F)(F)C(F)(F)C(F)(F)C(F)(F)C(F)(F)C(F)(F)C(F)(F)C(F)(F)C(F)(F)F,outcome,[4],inactive
same,outcome,[5],inactive
NS(=O)(=O)C(F)(F)C(F)(F)C(F)(F)C(F)(F)C(F)(F)C(F)(F)F,outcome,[4],inactive
same,outcome,[5],inactive
O=S(=O)(O)CCC(F)(F)C(F)(F)C(F)(F)C(F)(F)F,outcome,[4],inactive
same,outcome,[5],inactive
OCC(F)(F)C(F)(F)C(F)(F)C(F)(F)C(F)(F)C(F)(F)F,outcome,[4],inactive
same,outcome,[5],inactive
FC(F)(F)C(F)(F)C(F)(F)C(F)(F)C(F)(F)C(F)(F)CC1CO1 (centres undefined),outcome,[4],inactive
same,outcome,[5],inactive
O=C(O)C(F)(OC(F)(F)C(F)(OC(F)(F)C(F)(OC(F)(F)C(F)(F)C(F)(F)F)C(F)(F)F)C(F)(F)F)C(F)(F)F (centres undefined),outcome,[4],inactive
same,outcome,[5],inactive
FC(F)(F)C(F)(F)C(F)(F)C(F)(F)C(F)(F)CCI,outcome,[4],inactive
same,outcome,[5],inactive
C=CC(=O)OCC(F)(F)C(F)(F)C(F)(F)C(F)(F)C(F)(F)C(F)(F)C(F)(F)F,outcome,[4],inactive
same,outcome,[5],inactive
FC(F)C(F)(F)COCC1CO1 (centres undefined),outcome,[4],inactive
same,outcome,[5],inactive
C#CCOC(=O)[C@@H](C)Oc1ccc(Oc2ncc(Cl)cc2F)cc1,AC50,[1],2.13 µM (active)
same,AC50,[9],0.189 µM (active)
same,AC50,[17],3.73 µM (active)
OCC(F)(F)C(F)(F)C(F)(F)F,outcome,[4],inactive
same,outcome,[5],inactive
